Source: the supplement of paper PMC6555819

Tests used:
Experiment in all cases: PBM binding z-score (relative to random genomic background probes); higher = stronger binding; sequences stand for … in GC…GCGATTGACAGCGTAGAATGAAGG
[1] = test system: FXR:RXRa (NR concentration 270 nM, RXRa partner concentration 90 nM)
Outline: (§1)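 Antibodies against each partner of ligand-free nuclear receptor dimers (one per run) detected binding on custom Agilent 4×180K protein-binding microarrays after 1 h incubation. The double-stranded probes had 34-nt variable regions carrying direct-repeat seeds, single-nucleotide variants, half-site ablations and random human genomic background sequences. Binding z-scores, from regression-normalized fluorescence, use the random background probes as reference.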

[2] = test system: LXRa:RXRa (NR concentration 270 nM, RXRa partner concentration 90 nM)
Outline: as §1

[3] = test system: LXRa homodimer (NR concentration 270 nM)
Outline: as §1

[4] = test system: LXRb:RXRa (NR concentration 270 nM, RXRa partner concentration 90 nM)
Outline: as §1

[5] = test system: LXRb homodimer (NR concentration 270 nM)
Outline: as §1

[6] = test system: PPARa:RXRa (NR concentration 270 nM, RXRa partner concentration 90 nM)
Outline: as §1

[7] = test system: PPARg:RXRa (NR concentration 180 nM, RXRa partner concentration 90 nM)
Outline: as §1

[8] = test system: PPARg:RXRa 270nM:90nM, anti-RXR (NR concentration 270 nM, RXRa partner concentration 90 nM)
Outline: as §1

[9] = test system: PPARg:RXRa 30nM:10nM, anti-RXR (NR concentration 30 nM, RXRa partner concentration 10 nM)
Outline: as §1

[10] = test system: PPARg:RXRa 90nM:30nM, anti-RXR (NR concentration 90 nM, RXRa partner concentration 30 nM)
Outline: as §1

[11] = test system: PPARg:RXRa DBDmut IVT, anti-RXR (DBD mutation: RXRa K156A/R161A, NR concentration 270 nM, RXRa partner concentration 90 nM)
Outline: as §1

[12] = test system: PPARg:RXRa IVT, anti-PPARg (NR concentration 270 nM, RXRa partner concentration 90 nM)
Outline: as §1

[13] = test system: PPARg DBDmut:RXRa IVT, anti-PPARg (DBD mutation: PPARg1 K132A/R137A, NR concentration 270 nM, RXRa partner concentration 90 nM)
Outline: as §1

[14] = test system: PPARg DBDmut IVT, anti-PPARg (DBD mutation: PPARg1 K132A/R137A, NR concentration 270 nM)
Outline: as §1

[15] = test system: PPARg homodimer (NR concentration 180 nM)
Outline: as §1

[16] = test system: PXR:RXRa (NR concentration 270 nM, RXRa partner concentration 90 nM)
Outline: as §1

[17] = test system: PXR homodimer (NR concentration 270 nM)
Outline: as §1

[18] = test system: RARa:RXR (NR concentration 270 nM, RXRa partner concentration 90 nM)
Outline: as §1

[19] = test system: RARa homodimer (NR concentration 270 nM)
Outline: as §1

[20] = test system: RARb:RXRa (NR concentration 270 nM, RXRa partner concentration 90 nM)
Outline: as §1

Row | Sequence | PBM binding z-score [1] | PBM binding z-score [2] | PBM binding z-score [3] | PBM binding z-score [4] | PBM binding z-score [5] | PBM binding z-score [6] | PBM binding z-score [7] | PBM binding z-score [8] | PBM binding z-score [9] | PBM binding z-score [10] | PBM binding z-score [11] | PBM binding z-score [12] | PBM binding z-score [13] | PBM binding z-score [14] | PBM binding z-score [15] | PBM binding z-score [16] | PBM binding z-score [17] | PBM binding z-score [18] | PBM binding z-score [19] | PBM binding z-score [20]
1 | ACTTACGGGTCAACGAGGTTATGGCACGCGTATA | 7.06 | 5.06 | 0.89 | 4.51 | 0.72 | 5.54 | 5.52 | 5.67 | 2.05 | 3.95 | 3.48 | 4.51 | 1.34 | 0.297 | 3.2 | 5.1 | 2.74 | 5.52 | 0.8 | 4.32
2 | CTACCAAGGTGAACAAAGTCGTTGATTACTATTC | 0.425 | 0.395 | -0.0192 | 0.749 | -0.488 | 1.01 | 0.314 | 0.548 | 0.192 | 0.308 | 2.31 | 2.45 | 0.74 | 0.992 | 0.58 | 0.262 | 0.0608 | 0.544 | 0.222 | 1.42
3 | GCTTACGGGTCAAAGGTTATACCATGAATAGAAT | 7.48 | 5.87 | 0.778 | 5.87 | 0.759 | 7.21 | 11.2 | 9.29 | 9.29 | 10.3 | 4.59 | 6.16 | 1.82 | 1.93 | 2.73 | 6.11 | 0.691 | 8.2 | 0.701 | 4.64
4 | AGAACGTGGGCACGCTGAGTTGATAGCAGAGTAG | -0.602 | -0.538 | -0.448 | -0.8 | -1.22 | -0.462 | 0.523 | -0.265 | -0.225 | -0.405 | -0.231 | -0.143 | 0.109 | -0.419 | -0.518 | -0.542 | -0.719 | -0.528 | -0.906 | -0.0707
5 | GTACCAAGGGGAATAGGTCGTTGATGAGTAGGCG | -0.0504 | 0.00136 | -0.0435 | 0.269 | -0.418 | 1.3 | 0.915 | 1.15 | 0.0532 | 0.835 | -0.45 | 0.704 | -0.174 | -0.377 | 0.85 | 0.0913 | 0.00696 | 0.389 | 0.37 | 0.516
6 | ATATGTATGTTAAGGGTCATTCAGGTTGGTTCGC | 4.05 | 4.15 | 3.41 | 4.46 | 1.5 | 5.66 | 8.29 | 7.83 | 8.13 | 8.7 | 3.13 | 4.91 | 2.02 | 1.65 | 2.83 | 4.73 | 2.03 | 4.22 | 1.18 | 3.31
7 | ACTATTAGTTGAGACGACGGCAACCGATAGGTTG | -0.095 | -0.329 | -0.396 | -0.449 | 0.14 | -0.603 | 0.568 | -0.326 | -0.098 | -0.21 | -0.317 | -0.0579 | 0.669 | 0.567 | 0.0844 | -0.384 | -0.0364 | -0.302 | 0.521 | -0.0586
8 | GCTGCTAGCTCAACTGATGGTCAGCTAAAGCTCG | -0.673 | -0.959 | -0.842 | -1.01 | -1.05 | -1.23 | -0.747 | -1.13 | -1.24 | -1.15 | -0.64 | -0.817 | -1.66 | -1.33 | -1.88 | -0.933 | -1.77 | -1.22 | -1.08 | -0.407
9 | ATCGAAAGGTCGAAGCTGAGTATACCCACCCGAA | 4.55 | 3.6 | 0.403 | 2.6 | 0.738 | 4.28 | 2.17 | 2.92 | 0.67 | 1.94 | 0.112 | 1.14 | 0.883 | -0.0386 | 1.49 | 2.27 | 0.151 | 3.14 | 0.371 | 3.63
10 | TCATATAGGTACACAGGTGAAAGTCCGTAAGTTA | 0.94 | 1.1 | 0.566 | 1.09 | 0.0342 | 1.94 | 2.32 | 3.69 | 4.18 | 4.15 | 3.06 | 2.34 | 0.518 | 0.496 | 1.23 | 1 | 0.981 | 0.908 | 1.26 | 0.943
11 | CCTCGGAGGACAGAGGGTCAGAGCTGTCCGCTTT | 0.828 | 0.75 | -0.594 | 0.328 | -1.2 | 1.2 | -0.24 | 0.834 | -0.79 | -0.115 | -0.421 | 0.141 | -1.61 | -1.81 | 0.33 | 0.62 | -0.49 | 1.14 | -0.305 | 2.22
